Where “and” joins values, the source holds several entries; their conditions need not be identical. Equal values may be shown once. The whole screen tested about 330,000 compounds, of which about 1,900 (0.58%) were called active. Inconclusive results (about 4%) are left out. The list is a sample of the results. Measured potencies and affinities stand elsewhere. Values without a mark were called inactive. Rule as the data show it: inconclusive = inhibition above about 70% without an active follow-up result; inactive = below that.
Assay: M. tuberculosis growth inhibition, HTS (AID 449762);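 also: bacterial growth assessed after seven days of incubation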
Settings: M. tuberculosis H37Rv growth inhibition, 7H9 media; at 25 µM; hits give high values

In order of falling inhibition:
1. CN(C)S(=O)(=O)c1ccc(C(=O)Nc2nnc(-c3ccco3)o2)cc1  70.1%
2. O=C(CN1CCC(C(O)(c2ccccc2)c2ccccc2)CC1)Nc1cc(Cl)ccc1Cl  54.5%
3. Cc1cc(Cl)ccc1NC(=O)CN1CCC(C(O)(c2ccccc2)c2ccccc2)CC1  46%
4. COc1ccc(C(=O)n2c(N)nc3ccccc32)cc1OC  44.1%
5. Cc1c(OCc2ccccc2)c(=O)ccn1Cc1ccccc1  18%
6. O=C(N/N=C/c1ccco1)c1cc(-c2ccc3ccccc3c2)n[nH]1  14.2%
7. C=C(Cl)CSC(=S)N(CC)CC  14%
8. O=C(Nc1ccccc1OCc1ccccc1)c1ccccc1Br  12.7%
9. CCN(c1ccccc1)S(=O)(=O)c1ccc(C(=O)Nc2nnc(-c3ccco3)o2)cc1  12.1%
10. Cc1cc(=O)n2[nH]c(NCc3c(F)cccc3Cl)nc2n1  11.1%
11. Cc1ncoc1C(=O)N1CCCC(C(=O)c2ccc(-c3ccccc3)c(F)c2)C1 (centres undefined)  10.4%
12. Nc1nc2ccccc2n1C(=O)c1cccs1  10.2%
13. COc1ccc(CNC(=O)c2ccc(S(=O)(=O)NCc3ccco3)cc2)cc1  9.2%
14. CN(C)C(CNC(=O)c1coc2ccccc2c1=O)c1ccccc1 (centres undefined)  8.82%
15. COc1ccc2cc(Br)ccc2c1CC(=O)N(C)C  8.82%
16. Cc1ccc2nc(Nc3ccc(Cl)cc3)c3nncn3c2c1  7.65%
17. c1cncc(-c2nc(NCC3CCCO3)c3ccccc3n2)c1 (centres undefined)  6.22%
18. CN(C)S(=O)(=O)c1cccc(NC(=O)c2ccc(OC(F)(F)F)cc2)c1  5.44%
19. O=C(Nc1cccc(-c2ccc(N3CCCCC3)nn2)c1)C(F)(F)F  5.09%
20. Cc1ccc(NC(=O)NCc2ccncc2)cc1Cl  4.38%
21. CCCNC(=O)c1ccc2c(=O)n(Cc3ccco3)c(=S)[nH]c2c1  4.3%
22. Cc1cccc(N2CC(C(=O)Nc3nccs3)CC2=O)c1C (centres undefined)  4.15%
23. CN(CC(=O)Nc1ccccc1Cl)C(=O)CSc1ncc(C(F)(F)F)cc1Cl  3.84%
24. CCN(CC)C(=S)SCC(=O)c1ccccc1  3.47%
25. COCCCNC(=O)c1ccc(-c2csc(C)n2)cc1  2.89%
26. Cc1ccc2nc(NCc3ccccc3)c(C=O)c(=O)n2c1  2.81%
27. O=C1NC[C@H](c2ccccc2)N(CCc2cc(C(F)(F)F)cc(C(F)(F)F)c2)C1=O  2.8%
28. CCC(=O)Nc1cccc(-c2ccc(N3CCCCC3)nn2)c1  2.67%
29. O=C(NCCNC(=O)c1ccc(Cl)cc1Cl)c1ccco1  2.57%
30. c1ccc(NCCCNc2ccccc2)cc1  2.48%
31. O=[N+]([O-])c1ccc(-c2nc(NCC3CCCO3)c3ccccc3n2)cc1 (centres undefined)  2.21%
32. O=C(NCCc1ccccc1)[C@@H]1CC=C[C@@H]2CCN(Cc3ccccc3)C(=O)[C@@H]21  1.96%
33. CCOC(=O)C1CCN(C(=O)CCc2nnc3ccc(N4CCC(C)CC4)nn23)CC1  1.94%
34. CCOC(=O)N1CCN(C(=O)/C(=C/c2ccc(OC)cc2)NC(=O)c2ccccc2)CC1  1.93%
35. CCOc1ccc2nc(SCC(=O)Nc3ccc(S(=O)(=O)N4CCCC4)cc3)c(C)cc2c1  1.42%
36. Cc1cc(C)c(NC(=O)CN(C)CC(=O)Nc2cccc(S(=O)(=O)N(C)c3ccccc3)c2)c(C)c1  1.14%
37. COc1cccc(C(=O)/C=C/Nc2ccc(S(=O)(=O)Nc3nc(C)cc(C)n3)cc2)c1  1.1%
38. C=CCSc1nnc(COc2ccc(=O)n(-c3ccccc3)n2)n1CC  1.1%
39. Cc1ccc(C(=O)Nc2cccc(C(F)(F)F)c2)cc1NC(=O)c1[nH]cnc1C(N)=O  1.02%
40. Cc1ccc(C(=O)Nc2cccc(C(F)(F)F)c2)cc1Nc1cnccn1  0.61%
41. COc1cccc(NC(=S)N2CCN(c3ccc([N+](=O)[O-])cc3)CC2)c1  0.58%
42. COc1ccc2cc(C(=O)C3CCCN(C(=O)c4cncs4)C3)ccc2c1 (centres undefined)  0.43%
43. O=C(O)c1cnn2cc(-c3[nH]ncc3[N+](=O)[O-])cnc12  0.22%
44. CC(C)NCc1nnc(-c2ccc(Cl)cc2)o1  0.17%
45. N/C(=N\O)c1ccc([N+](=O)[O-])s1  0.15%
46. O=C(O)c1ccccc1C(=O)N1N=C(c2ccccc2)CC1c1ccccc1O (centres undefined)  0.11%
47. C#CC1CCCCC1NC(=O)Nc1cnccc1C(F)(F)F (centres undefined)  -0.16%
48. O=C(CNC(=S)N(Cc1ccccc1)Cc1cccnc1)NC1CCCC1  -0.51%
49. CCOC(=O)C1(Cc2ccc(Cl)cc2)CCN(C(=O)c2cnc(C)cn2)CC1  -0.58%
50. CCC(=O)Nc1nc2nc(C)cc(=O)n2[nH]1  -0.66%
51. CCOC(=O)N1CCN(Cc2nc(N)nc(Nc3ccc(Cl)cc3)n2)CC1  -0.66%
52. Cc1ccc(NC(=O)CN2CCOCC2)cc1S(=O)(=O)N1CCCCC1  -0.79%
53. C[C@H](NC(=O)NCc1ccc(F)cc1)C(=O)O  -0.83%
54. Cc1cc(Cl)ccc1NC(=O)COC(=O)c1cc([N+](=O)[O-])ccc1N1CCOCC1  -0.98%
55. FC(F)(F)c1cc(CCN2C(=S)NC[C@@H]2c2ccccc2)cc(C(F)(F)F)c1  -1.12%
56. COc1cc(CNc2ncn[nH]2)cc(Br)c1OC  -1.3%
57. Brc1ccc(/C=N/Nc2nncc(-c3ccccc3)n2)o1  -1.56%
58. CSc1ccc(CNC(=O)C2CCC(=O)N(Cc3cccc(F)c3)C2)cc1 (centres undefined)  -1.72%
59. Cc1ccc(Cn2ccc(=O)c(OCc3ccccc3)c2C)cc1  -1.87%
60. O=C(O)C1=C[C@H](c2coc3ccccc3c2=O)C[C@H](OCCCCO)O1  -1.88%
61. CCC(C)(C)NC(=O)C(C)OC(=O)c1nsc(Cl)c1Cl (centres undefined)  -2.01%
62. Cc1ccc(-c2cc(C(=O)N/N=C/c3ccco3)[nH]n2)cc1  -2.14%
63. CN(C)C(=O)Nc1cccc(OC(=O)N(C)C)c1  -2.5%
64. CCN(CC)C(=O)Cc1c(OC)ccc2cc(Br)ccc12  -2.55%
65. NC1=NC(c2ccc(Cl)cc2)n2c(nc3ccccc32)N1 (centres undefined)  -2.59%
66. COc1ccc(CN2CC[C@H]3C=CC[C@@H](C(=O)NCCc4ccccc4)[C@H]3C2=O)cc1OC  -2.75%
67. Cc1cc(OCC(=O)O)c2ccccc2n1  -2.82%
68. COc1cc(C(N)=O)cc(Br)c1OCc1ccccc1  -3.08%
69. CC(=O)c1ccc(N2CCN(C(=O)C3CCN(S(=O)(=O)Cc4ccccc4)CC3)CC2)cc1  -3.28%
70. c1cc2c3c(cccc3c1)C(N1CCOCC1)=N2  -3.61%
71. N#CCCn1cc(C(=O)NCc2ccccc2)c(-c2ccc3c(c2)OCCO3)n1  -3.92%
72. Cc1cc(NC(=O)Cn2cnc3sccc3c2=O)no1  -4.01%
73. COCCN(C(=O)COC(=O)CCc1ccc(OC)cc1)c1c(N)n(Cc2ccccc2)c(=O)[nH]c1=O  -4.28%
74. C=CCc1cc(C)ccc1OCCOCCn1ccnc1  -4.55%
75. c1cc2c3c(cccc3c1)C(N1CCCCC1)=N2  -4.9%
76. C=CCN1C(=O)C(CC(=O)Nc2ccc(OC)cc2)N(Cc2ccco2)C1=S (centres undefined)  -5.03%
77. COC(=O)N/N=C/c1ccc([N+](=O)[O-])s1  -5.28%
78. NC1=NC(c2ccccc2Cl)n2c(nc3ccccc32)N1 (centres undefined)  -5.58%
79. O=C(Nc1ccccc1C(F)(F)F)c1ccc2nccnc2c1  -5.96%
80. Cc1cc(OCC(=O)O)c2cccc(C)c2n1  -5.96%
81. COC(=O)C1=C(c2ccc(OCc3ccccc3)cc2)C[C@@H]2CC[C@H]1N2C(=O)NCCCc1ccccc1  -6.15%
82. CC1(CCc2ccccc2)NC(=O)N(CC(=O)N2CC(=O)Nc3ccccc32)C1=O (centres undefined)  -6.43%
83. Cn1cc(CNC(=O)C2CCC(=O)N(Cc3cccc(C(F)(F)F)c3)C2)cn1 (centres undefined)  -6.46%
84. NS(=O)(=O)c1cccc(NC(=O)CCS(=O)(=O)c2ccc(Cl)cc2)c1  -6.68%
85. Cc1cc(NC(=O)CSc2cn(CCNC(=O)c3ccc(Cl)cc3)c3ccccc23)no1  -7.12%
86. Cc1ccc(OCCNC(=O)CNC(=O)c2ccc(Cl)c([N+](=O)[O-])c2)cc1  -8.16%
87. COc1ccc(CN(Cc2ccccn2)S(=O)(=O)c2ccc(-n3cnnn3)c(OC)c2)cc1  -8.37%
88. NC(=S)N=Nc1c(O)n(CCCl)c2ccc(Br)cc12  -8.7%
89. COC(=O)C1=C(c2ccc(OCc3ccccc3)cc2)C[C@@H]2CC[C@H]1N2C(=O)NCc1ccccc1  -9.3%
90. Cn1c(SCc2cccc(F)c2)nnc1-c1ccncc1  -10.7%
91. CCOc1ccc(S(=O)(=O)NCc2cccnc2)cc1NC(=O)c1ccccc1F  -11.4%
92. O=C(O)CCNS(=O)(=O)c1ccccc1C(F)(F)F  -11.5%
93. CC1CCCC(C)N1C(=O)CN1c2cccc3cccc(c23)S1(=O)=O (centres undefined)  -12.9%

In the case of `CN(C)C(=O)Oc1cccc([N+](C)(C)C)c1`, the inhibition is reported as -1.23% and -1.63%.

— PubChem BioAssay AID449762 (Southern Research Specialized Biocontainment Screening …, 2010)
